Screening results deposited in PubChem BioAssay by Buhrlage Lab, Dana-Farber Cancer Institute and Novartis Institutes for BioMedical Research (Cambridge, Mass).
USP30 block = blocks human USP30 ubiquitin-rhodamine cleavage | Q70CQ3 | purified USP30, Ub-rhodamine cleavage fluorescence | inhibition, % at 25 µM | 47,000 tested, 5.3% active
Target sequence (Q70CQ3 whole entry, looked up): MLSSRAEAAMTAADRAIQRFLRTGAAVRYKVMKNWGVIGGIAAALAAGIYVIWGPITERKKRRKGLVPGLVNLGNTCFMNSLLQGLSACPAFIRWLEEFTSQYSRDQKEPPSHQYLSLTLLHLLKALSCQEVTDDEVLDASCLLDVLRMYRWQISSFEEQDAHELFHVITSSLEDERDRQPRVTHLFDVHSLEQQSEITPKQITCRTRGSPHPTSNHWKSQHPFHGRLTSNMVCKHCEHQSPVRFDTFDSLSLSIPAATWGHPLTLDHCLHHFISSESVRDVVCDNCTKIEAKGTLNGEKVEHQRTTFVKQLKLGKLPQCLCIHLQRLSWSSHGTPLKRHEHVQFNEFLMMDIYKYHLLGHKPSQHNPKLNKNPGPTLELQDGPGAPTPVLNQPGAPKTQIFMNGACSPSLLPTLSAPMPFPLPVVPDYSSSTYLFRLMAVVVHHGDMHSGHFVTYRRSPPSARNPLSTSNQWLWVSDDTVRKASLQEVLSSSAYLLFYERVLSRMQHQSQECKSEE
USP28 block = blocks human USP28 ubiquitin-rhodamine cleavage; Q96RU2; purified USP28, Ub-rhodamine cleavage fluorescence, 30 min; inhibition, % at 25 µM; 47,000 tested, 3% active; AID 1645857
OTUD3 block = blocks human OTUD3 ubiquitin-rhodamine cleavage | Q5T2D3 | purified OTUD3, Ub-rhodamine fluorescence, 2 h | inhibition, % at 25 µM | 47,000 tested, 0.7% active | AID 1645858
USP17 inh = human USP17-like deubiquitinase inhibition | purified USP17, Ub-rhodamine cleavage fluorescence, 3 h | 47,000 tested, 6.5% active | AID 1645855 | inhibition, % at 50 µM
Large screens that a line does not name were inactive. Hits are enriched below; roughly 11% of the tested compounds scored in any of these assays. No stated cut-off is given here; in the data, active means inhibition above about 30%; inactive means the rest.

CCOC(=O)Cn1c(=O)c(C(=O)NC(=O)OCC)cn(Cc2cccs2)c1=O	USP30 block 30.7
C[C@H](NC(=O)c1cccs1)c1nnc2ccccn12	USP30 block 30.3
COc1cc(C2CCN(C(=O)c3cccc(Cl)c3)CC2)on1	none
COc1cc(C2=NO[C@]3(C(=O)Nc4ccccc43)[C@H]2C(=O)c2ccc(C)cc2)ccc1OCC#N	USP17 inh 43
COc1ccc(Cl)cc1NC(=O)c1cc(-c2ccccn2)n[nH]1	USP17 inh 61.3
O=C1c2ccccc2C(Nc2ccccc2Cl)N1Cc1ccc2c(c1)OCO2 (stereo not drawn)	none
CCc1noc(-c2c(C)cc(C)n2CC(=O)NCc2ccc(Cl)cc2)n1	USP30 block 39.4
Cc1cc(NC(=O)Cn2c(=O)n(CCc3ccccc3)c(=O)c3ccccc32)n[nH]1	none
CCCc1cc(C2CCCN2C(=O)c2cc(-c3ccccc3)no2)no1 (stereo not drawn)	USP30 block 32
CCOc1cccc2nnc(NC(=O)Nc3cccc(F)c3)n12	none
Cc1ccccc1CN1CC2(CCN(S(=O)(=O)c3ccccc3)C2)C1	none
Cc1cc(NC(=O)CSc2nnc(-c3cccc(Cl)c3)o2)no1	USP17 inh 49.2
Cc1cccc(S(=O)(=O)N2CCc3nc4ccccc4n3CC2)c1	USP17 inh 84
NC(=O)c1cccc(CN2CCC3(CC2)CC3c2nnc(-c3cccc(F)c3)o2)c1 (stereo not drawn)	none
C/C=C(\C)C(=O)O[C@H]1C=CC(=O)O[C@H]1/C=C/C(=O)[C@H](C)O	none
COc1ccc(-c2nnc(Cc3nc(-c4ccccc4C)no3)o2)cc1	none
CCOC(=O)C1CCN(C(=O)c2ccc(CNS(=O)(=O)c3ccc(OC)cc3)cc2)CC1	none
Cc1nn(-c2ccc(F)cc2)cc1-c1noc(C(=O)NCc2ccccn2)n1	USP30 block 85 (no result: USP17 inh)
CC(C)(C)C(=O)Cn1c(=O)n(Cc2ccco2)c(=O)c2ccc(C(=O)NC3CCCC3)cc21	none
O=C(Cn1cnc2c(cnn2-c2ccc(F)cc2)c1=O)Nc1ccc2c(c1)OCCCO2	none
C/C=C(/C)[C@@H](OC(C)=O)[C@@H](C)C1=CC(=O)C2=C(O[C@]3(C)CC[C@H]4O[C@@H](C(C)(C)O)C[C@H](O)[C@]4(C)[C@H]3[C@@H]2O)C1=O	none
CC(C)(C)c1cc(C(=O)NC2CCCC2)nc2ccnn12	USP30 block 31.0, USP17 inh 31.2
Cc1ccc(Cn2c(=O)c(N3CCC(NC(=O)NC(C)C)CC3)nc3cccnc32)cc1	none
CC(C)(C)NC(=O)N1CCCN(C2CCN(Cc3ccccc3)C2=O)CC1 (stereo not drawn)	none
COC(=O)c1cc(S(=O)(=O)N2CC=C(c3ccccc3)CC2)c(C)n1C	none
CC1CCN(c2cc(-n3cnc(C(=O)N4CCCCC4)c3)ncn2)CC1	USP28 block 51
Cc1ccc(NS(=O)(=O)c2[nH]ncc2C(=O)Nc2ccccc2)cc1	none
O=C(CCc1ccccc1)N(CC1CCCO1)c1nc2ccccc2s1 (stereo not drawn)	USP30 block 56
O=C(Nc1ccccc1)N1CCCn2c(nc3ccccc32)C1	none
O=C(Nc1cccc(C(F)(F)F)c1)N1CCCn2c(nc3ccccc32)C1	USP30 block 79, USP28 block 32, USP17 inh 37
COc1ccc(NC(=O)C(=O)NCCN2CCN(C(=O)c3c(F)cccc3F)CC2)cc1	USP30 block 33.3
CN(C)C(=O)N1Cc2ccccc2C2(CCNCC2)C1	USP30 block 30.7
CCCOC(=O)c1cc(NC(=O)c2cc3ccccc3c(Br)c2OC)ccc1N1CCOCC1	none
Cc1ccccc1CNC(=O)N1C[C@H]2C[C@H]3[C@@](CNS3(=O)=O)(C1)O2	none
Cc1ccc(-c2nc(NC(=O)Nc3ccc(Cl)cc3)sc2C)cc1	USP17 inh 60.3
O=c1cc(-c2ccc(O)c(O)c2)oc2cc(O[C@@H]3O[C@H](CO)[C@@H](O)[C@H](O)[C@H]3O)cc(O)c12	USP30 block 91, USP28 block 90, OTUD3 block 97, USP17 inh 84
CCC1CCCCN1C(=O)Cn1ncc2c(=O)oc3ccccc3c21 (stereo not drawn)	none
CCOc1ccc(C(=O)N2CCC(c3nc4c(nnn4Cc4ccccc4Cl)c(=O)[nH]3)CC2)cc1	none
COc1ccc(Cn2c(SCc3ccc(C(=O)NCCc4ccccc4)cc3)nc3ccncc32)cc1	USP30 block 53.1, USP17 inh 32.0
CNC(=O)N1CCCN(C2CCN(Cc3ccccc3)C2=O)CC1 (stereo not drawn)	USP30 block 30
COc1ccccc1NC(=O)CSc1ncc(S(=O)(=O)c2ccc(C(C)C)cc2)c(N)n1	none
CN(C)CCNc1nnc(-c2nnc(C3CC3)o2)c2ccccc12	none
O=C(c1ccccc1)N1CCC(c2cccc(Cc3cccc(F)c3)n2)CC1	USP28 block 43
CN(C(=O)C1(c2ccccc2)CC1)c1nc2c(s1)CCc1occc1-2	none
O=S(=O)(Nc1nc2ccccc2nc1NCc1ccc2c(c1)OCO2)c1ccc(F)cc1	none
COc1ccc(-c2c(C(=O)O)c(C(=O)O)c3n2CCC3)cc1	none (no result: USP30 block, USP28 block)
Cc1ccc(S(=O)(=O)c2cnc(SCC(=O)Nc3ccc(Cl)cc3)nc2N)cc1C	USP30 block 39, USP28 block 48, USP17 inh 80
CCn1cc(CN2CCc3nc(-c4ccccn4)[nH]c(=O)c3C2)c(C)n1	none
O=c1c2cnc3nc(-c4ccncc4)nn3c2ccn1Cc1ccco1	none
CC(C)C[C@@H]1NC(=O)[C@H](CCCN)NC(=O)[C@H](C(C)C)NC(=O)[C@H](Cc2ccc(O)cc2)NC(=O)[C@H](CCC(N)=O)NC(=O)[C@H](CC(N)=O)NC(=O)[C@@H](Cc2ccccc2)NC(=O)[C@H](Cc2ccccc2)NC(=O)[C@@H]2CCCN2C(=O)[C@@H](Cc2ccccc2)NC1=O	USP28 block 39
CC1CCN(c2nnc(-c3nc(C4CC4)no3)c3ccccc23)CC1	USP30 block 56.8, OTUD3 block 31.0
O=C(c1cc2c(s1)CN(C1CC1)C2)N1CCN(c2ccccn2)CC1	USP17 inh 40
CC(=O)N1CCc2cc(Br)cc(S(=O)(=O)NCc3ccc(F)cc3)c21	none
Cc1ccc(C(CNS(=O)(=O)c2ccccc2)N2CCN(C)CC2)cc1 (stereo not drawn)	none
COc1c(C(CC(C)C)OC(C)=O)ccc(Oc2c(O)cc(C)cc2C=O)c1C(=O)O (stereo not drawn)	USP17 inh 35
COc1ccc(NC(=O)c2nnc(C(=O)NCCN3CCCCCC3)s2)cc1	USP30 block 52, OTUD3 block 34, USP17 inh 46
COc1c(C(O)CC(C)C)ccc(Oc2c(O)cc(C)cc2C=O)c1C(=O)O (stereo not drawn)	USP17 inh 44
O=C(c1cnccn1)N1CCCC(c2nccnc2-c2cccc(F)c2)C1 (stereo not drawn)	none
O=C(Nc1ccccc1)N1CCC(CCOc2ccccc2)CC1	none
COc1c2c(cc3cc(O)c4c(=O)cc(C)oc4c13)CCC2=O	USP17 inh 59.6
COc1cc2nc(CN3CCN(c4ccc(O)cc4)CC3)[nH]c(=O)c2cc1OC	USP17 inh 41
O=C(CN1CCCC1)N[C@@H]1CC[C@@H](Oc2cccc(F)c2)[C@@H](O)[C@@H]1O	none
COC[C@H]1CCCN1C(=O)CC[C@H]1CNC(=O)[C@@H]2[C@@H](CCN2C(C)C)N1C	none
Fc1ccc(OCc2cc(-c3ccccc3)no2)cc1	none
Cc1nn(-c2nc3ccccc3o2)c2c1C(c1ccc(F)c(F)c1)CC(=O)N2 (stereo not drawn)	none
N#Cc1ccccc1-c1ccccc1C(=O)NCc1ccc(F)cc1	none
N#Cc1cccc(NC(=O)N2CCCn3c(nc4ccccc43)C2)c1	none
CN(c1ccccc1)c1ccc2ccc(C(=O)NCCc3ccccn3)cn12	none
Cc1cc(NC(=O)Cn2c(=O)n(Cc3ccco3)c(=O)c3ccc(C(=O)NCCc4ccccc4)cc32)n[nH]1	USP30 block 74, USP28 block 84, OTUD3 block 77, USP17 inh 82
CC(=O)N1CCc2cc(S(=O)(=O)NC(Cc3ccccc3)C(=O)NCc3ccc4c(c3)OCO4)ccc21 (stereo not drawn)	USP30 block 54, USP28 block 52, USP17 inh 56
Fc1ccc(OCc2nc(-c3cccc(-c4ccn[nH]4)c3)no2)cc1	USP30 block 38.5, USP28 block 52.4, USP17 inh 80.0
